Data: the supplement of paper PMC11732987, “Enantioselective OTUD7B fragment discovery through chemoproteomics screening and high-throughput optimisation” (Communications Chemistry, 2025)

How the values were obtained:
Assay in all cases: log2 ratio of Biotin-Ahx-Ub-VS probe labelling (fragment/DMSO); higher = less target engagement (more negative = stronger competition), active = hit call of the paper (q ≤ 0.05, log2 ratio ≤ -1)
Conditions in all cases: compound concentration: 200 uM; treatment time: 3 h
USP19 = biological target: T1, USP19 (UniProt O94966)
T1 sequence (whole entry): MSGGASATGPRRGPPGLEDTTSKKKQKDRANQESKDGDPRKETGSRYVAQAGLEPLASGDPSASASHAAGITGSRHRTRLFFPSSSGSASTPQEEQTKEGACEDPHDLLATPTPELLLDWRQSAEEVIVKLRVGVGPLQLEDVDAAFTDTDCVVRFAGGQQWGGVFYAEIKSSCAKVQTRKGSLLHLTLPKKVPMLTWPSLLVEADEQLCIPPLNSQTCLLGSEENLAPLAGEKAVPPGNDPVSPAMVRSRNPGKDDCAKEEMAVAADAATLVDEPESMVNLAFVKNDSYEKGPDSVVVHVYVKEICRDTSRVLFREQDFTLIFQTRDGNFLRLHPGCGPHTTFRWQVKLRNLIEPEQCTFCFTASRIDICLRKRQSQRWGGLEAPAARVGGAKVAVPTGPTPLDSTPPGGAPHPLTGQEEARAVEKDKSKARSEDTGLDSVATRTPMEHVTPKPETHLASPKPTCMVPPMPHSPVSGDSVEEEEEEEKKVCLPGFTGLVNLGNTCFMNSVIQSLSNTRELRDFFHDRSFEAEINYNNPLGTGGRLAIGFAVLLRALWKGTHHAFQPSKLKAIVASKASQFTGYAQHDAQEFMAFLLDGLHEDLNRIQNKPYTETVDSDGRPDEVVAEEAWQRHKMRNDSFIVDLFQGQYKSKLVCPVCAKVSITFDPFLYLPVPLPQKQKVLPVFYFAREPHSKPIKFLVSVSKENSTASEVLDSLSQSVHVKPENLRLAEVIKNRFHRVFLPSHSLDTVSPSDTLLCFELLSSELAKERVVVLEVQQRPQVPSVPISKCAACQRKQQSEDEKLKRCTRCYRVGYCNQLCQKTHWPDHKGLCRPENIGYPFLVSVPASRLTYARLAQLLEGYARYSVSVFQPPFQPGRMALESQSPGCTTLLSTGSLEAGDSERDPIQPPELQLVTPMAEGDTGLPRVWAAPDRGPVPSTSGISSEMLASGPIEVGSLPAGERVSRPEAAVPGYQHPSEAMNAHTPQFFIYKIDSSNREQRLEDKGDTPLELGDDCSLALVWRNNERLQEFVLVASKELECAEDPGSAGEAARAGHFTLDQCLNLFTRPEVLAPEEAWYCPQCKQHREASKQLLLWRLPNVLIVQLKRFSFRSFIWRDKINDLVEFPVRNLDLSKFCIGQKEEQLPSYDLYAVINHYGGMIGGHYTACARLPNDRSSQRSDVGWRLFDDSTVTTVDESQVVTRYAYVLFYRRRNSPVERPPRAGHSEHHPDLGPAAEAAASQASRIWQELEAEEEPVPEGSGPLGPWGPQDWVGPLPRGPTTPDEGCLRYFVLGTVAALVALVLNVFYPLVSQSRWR
How it was run: (§1)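 Average log2 ratios of fragment over vehicle were obtained by unpaired t-test from global-median-normalised Spectronaut label-free quantities. Proteins with ≥2 unique peptides were included. HEK293T lysate (495 µg per sample) was treated in triplicate with fragment at 200 µM or vehicle for 3 h, then with Biotin-Ahx-Ub-VS at 0.5 µM final for 1 h, and labelled DUBs were NeutrAvidin-enriched and run by diaPASEF LC-MS/MS.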

USP22 = biological target: T2, USP22 (UniProt Q9UPT9)
T2 sequence (whole entry): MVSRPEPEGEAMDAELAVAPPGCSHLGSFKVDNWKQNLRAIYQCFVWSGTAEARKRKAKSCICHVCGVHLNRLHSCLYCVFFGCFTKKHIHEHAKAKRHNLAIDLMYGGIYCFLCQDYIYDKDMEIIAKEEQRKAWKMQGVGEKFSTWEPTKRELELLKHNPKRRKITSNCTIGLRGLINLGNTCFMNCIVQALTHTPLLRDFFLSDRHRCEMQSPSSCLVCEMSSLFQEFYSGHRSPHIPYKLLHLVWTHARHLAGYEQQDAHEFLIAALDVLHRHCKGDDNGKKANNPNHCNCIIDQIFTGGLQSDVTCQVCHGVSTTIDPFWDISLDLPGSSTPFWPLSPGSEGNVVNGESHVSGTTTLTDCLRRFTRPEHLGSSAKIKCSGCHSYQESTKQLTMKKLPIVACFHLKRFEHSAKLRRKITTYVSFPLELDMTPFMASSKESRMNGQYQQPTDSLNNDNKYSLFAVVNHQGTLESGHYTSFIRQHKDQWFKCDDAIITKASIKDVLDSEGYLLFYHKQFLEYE
How it was run: as §1

USP24 = USP24 (UniProt Q9UPU5)
How it was run: as §1

USP25 = biological target: T3, USP25 (UniProt Q9UHP3)
T3 sequence (whole entry): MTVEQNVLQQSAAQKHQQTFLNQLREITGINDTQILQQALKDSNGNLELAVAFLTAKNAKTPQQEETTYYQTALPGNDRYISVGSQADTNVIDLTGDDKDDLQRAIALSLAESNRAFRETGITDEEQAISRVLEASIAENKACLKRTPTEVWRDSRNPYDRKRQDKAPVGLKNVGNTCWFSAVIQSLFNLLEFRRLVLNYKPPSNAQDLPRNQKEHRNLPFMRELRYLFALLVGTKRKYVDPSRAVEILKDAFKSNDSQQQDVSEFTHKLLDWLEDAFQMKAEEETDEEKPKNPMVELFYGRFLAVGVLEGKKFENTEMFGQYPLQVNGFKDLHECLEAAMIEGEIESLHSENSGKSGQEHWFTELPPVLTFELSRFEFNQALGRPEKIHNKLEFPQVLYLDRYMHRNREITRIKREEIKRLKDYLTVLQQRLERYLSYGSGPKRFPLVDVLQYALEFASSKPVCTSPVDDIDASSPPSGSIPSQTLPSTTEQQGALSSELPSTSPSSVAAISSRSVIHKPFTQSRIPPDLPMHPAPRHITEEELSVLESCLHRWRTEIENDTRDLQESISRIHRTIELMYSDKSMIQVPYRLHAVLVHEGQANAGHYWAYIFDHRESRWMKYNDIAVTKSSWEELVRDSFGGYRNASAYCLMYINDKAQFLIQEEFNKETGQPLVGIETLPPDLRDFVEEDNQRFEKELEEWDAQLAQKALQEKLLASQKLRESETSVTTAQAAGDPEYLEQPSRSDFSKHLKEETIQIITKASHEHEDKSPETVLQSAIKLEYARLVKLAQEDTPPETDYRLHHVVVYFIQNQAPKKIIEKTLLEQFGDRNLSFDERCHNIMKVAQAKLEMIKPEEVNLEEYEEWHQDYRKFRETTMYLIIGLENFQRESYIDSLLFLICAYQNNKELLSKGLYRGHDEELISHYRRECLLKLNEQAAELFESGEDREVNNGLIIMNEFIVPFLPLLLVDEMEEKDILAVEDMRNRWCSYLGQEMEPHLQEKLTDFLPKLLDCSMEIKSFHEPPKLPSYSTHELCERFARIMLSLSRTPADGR
How it was run: as §1

USP28 = biological target: T4, USP28 (UniProt Q96RU2)
T4 sequence (whole entry): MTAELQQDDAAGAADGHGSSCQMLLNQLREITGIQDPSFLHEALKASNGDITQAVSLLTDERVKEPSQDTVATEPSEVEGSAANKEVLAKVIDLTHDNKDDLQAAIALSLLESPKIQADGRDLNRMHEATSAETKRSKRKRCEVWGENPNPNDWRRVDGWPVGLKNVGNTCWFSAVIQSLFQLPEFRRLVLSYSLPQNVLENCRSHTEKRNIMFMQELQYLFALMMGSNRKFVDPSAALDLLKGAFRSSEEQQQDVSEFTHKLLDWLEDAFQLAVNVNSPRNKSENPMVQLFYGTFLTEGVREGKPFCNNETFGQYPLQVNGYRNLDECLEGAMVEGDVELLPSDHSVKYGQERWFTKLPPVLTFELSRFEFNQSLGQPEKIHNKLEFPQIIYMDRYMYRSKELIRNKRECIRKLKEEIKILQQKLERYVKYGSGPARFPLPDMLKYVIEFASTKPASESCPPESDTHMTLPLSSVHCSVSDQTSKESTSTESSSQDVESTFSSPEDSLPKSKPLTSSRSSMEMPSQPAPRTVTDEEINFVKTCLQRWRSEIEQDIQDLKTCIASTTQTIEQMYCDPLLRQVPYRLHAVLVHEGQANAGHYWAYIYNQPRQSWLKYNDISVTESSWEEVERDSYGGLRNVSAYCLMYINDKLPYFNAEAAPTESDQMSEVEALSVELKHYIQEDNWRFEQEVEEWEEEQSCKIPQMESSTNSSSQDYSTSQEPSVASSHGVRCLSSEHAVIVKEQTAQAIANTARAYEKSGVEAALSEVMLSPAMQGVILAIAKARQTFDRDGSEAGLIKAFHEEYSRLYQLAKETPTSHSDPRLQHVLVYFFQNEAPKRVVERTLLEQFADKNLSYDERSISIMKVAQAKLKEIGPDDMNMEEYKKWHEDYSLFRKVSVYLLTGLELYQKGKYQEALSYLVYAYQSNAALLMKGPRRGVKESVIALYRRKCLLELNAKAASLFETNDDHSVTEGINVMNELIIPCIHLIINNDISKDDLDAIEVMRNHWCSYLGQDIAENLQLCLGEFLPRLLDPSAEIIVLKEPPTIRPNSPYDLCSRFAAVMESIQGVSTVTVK
How it was run: as §1

Measured: log2 ratio of Biotin-Ahx-Ub-VS probe labelling

Chain of USP24 (Q9UPU5 whole entry): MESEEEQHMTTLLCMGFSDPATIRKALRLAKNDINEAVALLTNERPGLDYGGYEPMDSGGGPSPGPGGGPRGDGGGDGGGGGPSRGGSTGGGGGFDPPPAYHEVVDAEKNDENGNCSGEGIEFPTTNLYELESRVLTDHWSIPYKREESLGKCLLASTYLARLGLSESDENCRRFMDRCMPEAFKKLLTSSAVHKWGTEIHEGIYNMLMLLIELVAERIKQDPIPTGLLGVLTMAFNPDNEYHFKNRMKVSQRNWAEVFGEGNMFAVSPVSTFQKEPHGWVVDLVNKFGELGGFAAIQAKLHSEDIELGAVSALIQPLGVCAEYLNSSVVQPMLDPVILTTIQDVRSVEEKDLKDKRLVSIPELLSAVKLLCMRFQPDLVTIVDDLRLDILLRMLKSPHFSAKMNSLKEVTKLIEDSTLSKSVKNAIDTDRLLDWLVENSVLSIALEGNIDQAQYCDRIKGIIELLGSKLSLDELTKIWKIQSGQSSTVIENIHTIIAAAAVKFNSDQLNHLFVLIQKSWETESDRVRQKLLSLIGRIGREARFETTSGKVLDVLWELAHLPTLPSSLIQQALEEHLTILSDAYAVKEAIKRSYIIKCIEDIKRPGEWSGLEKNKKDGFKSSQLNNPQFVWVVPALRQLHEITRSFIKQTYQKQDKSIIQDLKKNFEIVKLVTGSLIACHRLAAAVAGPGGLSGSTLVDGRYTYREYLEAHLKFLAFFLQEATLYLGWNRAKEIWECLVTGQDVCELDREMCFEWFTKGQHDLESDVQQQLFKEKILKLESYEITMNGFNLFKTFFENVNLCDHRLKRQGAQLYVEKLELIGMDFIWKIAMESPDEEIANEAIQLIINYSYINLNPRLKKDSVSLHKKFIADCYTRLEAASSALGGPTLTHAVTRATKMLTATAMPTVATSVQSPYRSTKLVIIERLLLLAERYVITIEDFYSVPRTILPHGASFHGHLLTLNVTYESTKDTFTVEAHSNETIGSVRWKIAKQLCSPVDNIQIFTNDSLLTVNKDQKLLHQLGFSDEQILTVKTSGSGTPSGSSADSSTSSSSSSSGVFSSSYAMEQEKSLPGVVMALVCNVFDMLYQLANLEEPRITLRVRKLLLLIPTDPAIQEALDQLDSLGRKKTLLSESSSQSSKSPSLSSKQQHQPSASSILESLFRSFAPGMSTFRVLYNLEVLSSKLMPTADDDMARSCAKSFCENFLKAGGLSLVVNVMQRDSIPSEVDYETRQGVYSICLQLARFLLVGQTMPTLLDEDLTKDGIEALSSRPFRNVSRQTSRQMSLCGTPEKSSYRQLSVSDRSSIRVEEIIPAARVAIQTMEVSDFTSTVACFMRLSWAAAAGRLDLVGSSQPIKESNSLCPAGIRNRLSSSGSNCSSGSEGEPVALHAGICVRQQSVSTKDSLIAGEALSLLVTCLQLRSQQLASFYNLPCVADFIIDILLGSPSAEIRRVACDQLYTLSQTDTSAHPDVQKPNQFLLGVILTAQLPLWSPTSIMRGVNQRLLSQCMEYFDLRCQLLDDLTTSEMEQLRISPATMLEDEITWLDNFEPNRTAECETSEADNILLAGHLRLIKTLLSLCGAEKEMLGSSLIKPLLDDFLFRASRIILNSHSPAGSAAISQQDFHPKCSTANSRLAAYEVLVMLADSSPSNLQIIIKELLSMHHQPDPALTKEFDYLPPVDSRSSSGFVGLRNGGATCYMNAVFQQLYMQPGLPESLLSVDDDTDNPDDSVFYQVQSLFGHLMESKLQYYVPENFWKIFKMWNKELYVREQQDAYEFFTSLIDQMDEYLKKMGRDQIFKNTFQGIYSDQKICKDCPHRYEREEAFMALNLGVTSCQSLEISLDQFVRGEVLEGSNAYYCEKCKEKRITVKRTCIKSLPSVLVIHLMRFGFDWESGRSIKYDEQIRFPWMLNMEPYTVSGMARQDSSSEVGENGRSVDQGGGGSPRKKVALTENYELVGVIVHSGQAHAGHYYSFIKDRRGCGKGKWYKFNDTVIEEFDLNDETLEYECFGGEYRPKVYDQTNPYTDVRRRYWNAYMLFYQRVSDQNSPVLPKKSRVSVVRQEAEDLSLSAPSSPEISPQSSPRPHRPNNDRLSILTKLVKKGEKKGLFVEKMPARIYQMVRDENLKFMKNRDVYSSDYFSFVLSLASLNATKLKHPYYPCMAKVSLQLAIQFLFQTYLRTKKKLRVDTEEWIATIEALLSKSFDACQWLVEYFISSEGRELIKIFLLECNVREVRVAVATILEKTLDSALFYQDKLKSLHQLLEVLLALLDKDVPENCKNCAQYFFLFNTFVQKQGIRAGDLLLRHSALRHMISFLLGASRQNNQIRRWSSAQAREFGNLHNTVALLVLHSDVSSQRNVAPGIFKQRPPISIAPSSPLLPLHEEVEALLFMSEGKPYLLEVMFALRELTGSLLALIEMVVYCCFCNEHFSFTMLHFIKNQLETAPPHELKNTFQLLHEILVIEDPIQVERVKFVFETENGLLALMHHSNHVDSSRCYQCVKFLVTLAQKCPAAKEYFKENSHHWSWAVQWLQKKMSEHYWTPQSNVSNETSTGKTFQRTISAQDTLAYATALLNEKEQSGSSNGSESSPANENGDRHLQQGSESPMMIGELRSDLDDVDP

COCC1C=CCCN1C(=O)CCl (stereo not given)
inactive: USP19 -0.24 | USP22 -0.0428 | USP24 -0.137 | USP25 -0.32 | USP28 -0.342
